The source of these data is PubChem BioAssay (NCATS).

For test [1] the following is noted: Ebola virus entry assay, green fluorescence channel.
For test [2] the following is noted: Ebola virus entry assay, blue channel fluorescence.
The conditions of test [3]: Ebola virus entry assay, green fluorescence channel. The source holds these as a separate data set.
For test [4] the following is noted: Ebola virus entry assay, ratio channel readout.
The conditions of test [5]: Ebola virus entry assay, blue channel fluorescence. This is another data set of the same source.
For test [6] the following is noted: Ebola virus entry assay, ratio channel.

Molecules are shown by their SMILES. A number with no mark means an inactive call. For part of these data: Potency and affinity values are given separately. The source made the active and inactive calls.
Throughout, for efficacy: 0% is about no effect.

Consider `O=C(CCCCCCC(=O)Nc1ccccc1)NO`, for which, in test [1], the efficacy was -11.4%. The result in test [2], in test [3], in test [4], in test [5] and in test [6] was inactive.

Take `Cc1oncc1C(=O)Nc1ccc(C(F)(F)F)cc1`: the efficacy in test [1] was -17.5%. Further, the molecule was called inactive in test [2], in test [3], in test [4], in test [5] and in test [6].

In the case of `CS(=O)(=O)OCCCCOS(C)(=O)=O`, the efficacy in test [1] was 19.1%. Besides, the call in test [2], in test [3], in test [4], in test [5] and in test [6] was inactive.

For `C[n+]1ccccc1/C=N/O`, the efficacy in test [1] was -22%. In addition, the outcome in test [2], in test [3], in test [4], in test [5] and in test [6] was inactive.

For the molecule `O[C@@H](c1cc(C(F)(F)F)nc2c(C(F)(F)F)cccc12)[C@H]1CCCCN1`, the efficacy in test [1] was -219%. Besides, the concentration at half-maximal activity (AC50) – broadly, the concentration giving half of the maximal activity seen – was 7.94 µM (active) in test [2], 5.63 µM (active) in test [4], 1.58 µM (active) in test [5] and 1.58 µM (active) in test [6]. In addition, in test [3], the result was inactive.

Take `O=C1CCc2cc(OCCCCc3nnnn3C3CCCCC3)ccc2N1`: the efficacy in test [1] was 80.2%. Further, the molecule was called inactive in test [2], in test [3], in test [4], in test [5] and in test [6].

Take `C=C(c1ccc(C(=O)O)cc1)c1cc2c(cc1C)C(C)(C)CCC2(C)C`: the efficacy in test [1] was 22.5%. The molecule was called inactive in test [2], in test [3], in test [4], in test [5] and in test [6].

For the molecule `CCN(CC)CCNC(=O)c1c(C)[nH]c(/C=C2\C(=O)Nc3ccc(F)cc32)c1C`, in test [1], the efficacy was -131%. Also, the AC50 in test [2] is 3.55 µM (active); in test [4], 3.17 µM (active); in test [5], 1 µM (active); in test [6], 0.708 µM (active). Besides, in test [3], the outcome was inactive.

`CCC(=O)C(CC(C)N(C)C)(c1ccccc1)c1ccccc1` (stereo unspecified): the efficacy in test [1] is 118%. In addition, the call in test [2], in test [3] and in test [4] was inactive. Further, the values for the AC50 in test [5] and in test [6] were 10 µM (active) and 7.94 µM (active), respectively.

For the molecule `COc1cc(NCc2ccc3nc(N)nc(N)c3c2C)cc(OC)c1OC`, the efficacy in test [1] was 44.2%. In addition, the result in test [2], in test [3] and in test [4] was inactive. The values for the concentration at half-maximal activity (AC50) in test [5] and in test [6] were 35.5 µM (active) and 28.2 µM (active), respectively.

Regarding `COc1nc(N)nc2c1ncn2[C@@H]1O[C@H](CO)[C@@H](O)[C@@H]1O`, in test [1], the efficacy was -33.2%. Also, the call in test [2], in test [3], in test [4], in test [5] and in test [6] was inactive.
